Experimental data published in publication PMC13494018.
A number with no mark means an inactive call. The rule behind the calls is not given here.

B1: d8r1_design_ppi_536_dldesign_0_cycle1_af2pred (protein)
chain: NKDKEIAELLLKLAEAAKEDPEKALKIAEEIEKLGNKEFGGALKTLLELAVAEKGKAGENAKAAAIVLSTSRAEDLLAK
B2: d8r1_design_ppi_139_dldesign_0_cycle1_af2pred (protein)
chain: AKLIEELKKEAKAVKELAKKGAPAEELDAAVKKLGEAMTKLAKAMATMSPEEKAKARAALAEAAKAAIEAGEVAEKLRAA
B3: d8r1_design_ppi_1318_dldesign_0_cycle1_af2pred (protein)
chain: SAAAAAAARGEAAVASLTATGAAIVAAAKKDPSEAASMVRAVKNLGQAYANRVPPEYAAKVLAVAATYAAQIAAIM
B4: d8r1_design_ppi_286_dldesign_0_cycle1_af2pred (protein)
chain: SNEEKAEDLRFMARAVLGVGATASAAETAAFLNDVAAAAARLDPEAGAAVAAIGAAAAASGDAKAAAKAAAAVLEAAAEEFL
B5: d8r1_design_ppi_869_dldesign_0_cycle0_af2pred (protein)
chain: SEDAQSAVRFAQNTLETAKRKAAEDPARGRQIAANLATAAATAAAKFAGLPEAATLKALQAQAAALAAALA
B6: d8r1_design_ppi_1356_dldesign_0_cycle1_af2pred (protein)
chain: DPELIARTALSAAVMLEKGVAGTPEAALNAADGSALLLESKAESFGSEELKELAKKAKEAAKKIKADPEAGKKALREVAEELKKLAE
B7: d8r1_design_ppi_671_dldesign_0_cycle1_af2pred (protein)
chain: AESYRAAAAAIAQAAADNPAGAADAAAALVAMAKMSSPEKAAAIAEGVEAVAEGAPADVRALLLAAAAEIKAIV
B8: d8r1_design_ppi_1470_dldesign_0_cycle1_af2pred (protein)
chain: DAAAQAATALQGAKNALAAADLLEAEGTKGALLAAGSLYIAAGEQLATAYTLLGKPEEGKAVAAELNAKGKALLAAA
B9: d8r1_design_ppi_1425_dldesign_0_cycle1_af2pred (protein)
chain: SVEERKKRAEAIAKRSRAVARALAAADPARGIALAESAAVSFEKWAELYPEIKEFAEALAAEHRALAAEIRAAA
B10: d8r1_design_ppi_134_dldesign_0_cycle1_af2pred (protein)
chain: AAAEAAREAVRAAAAAAREAAAKMSPSKAKAVESIVERTTRVADELIAAGDYRTAVRAAASAEAAAKTLLEVDK
B11: d8r1_design_ppi_509_dldesign_0_cycle0_af2pred (protein)
chain: SDEKWAAAAAHMGAAQKAADAAVAAAAAGNTAAAKAAQAEAAAHYDKAAEEAKEYSPEAGAAMKSTREATVALINAKL
B12: d8r1_design_ppi_1425_dldesign_0_cycle0_af2pred (protein)
chain: STESREKALKAISEKSKAKAKKLAAEDPAKGLALAKNAAKSFKDWAKADPETKETAEAQAKEHEALAKEIAAAA
B13: d8r1_design_ppi_1265_dldesign_0_cycle1_af2pred (protein)
chain: SENEEAAKALTRAAEAAARYLAEKYGELAKEAAKLIAKAAEADAETAVKYLEEAVKLLDEAGKKTGATKETDALKAMAEKAAELKKA
B14: d8r1_design_ppi_869_dldesign_0_cycle1_af2pred (protein)
chain: SEEAQAAVRFARNLLEVARLRAEEDPARGRAIAANLEVAARTLAEKHAGLPEAEELRRLAAEAAALAAELA
B15: d8r1_design_ppi_1324_dldesign_0_cycle1_af2pred (protein)
chain: AAAKLAALKKEIKALIGAAAAYQIAKDSSKLDEYVAKANKLIALADKDPVAAAKETAKLAEEAGDEETAKKAKEAAKEAKKL
B16: d8r1_design_ppi_310_dldesign_0_cycle0_af2pred (protein)
chain: SRARALASIAALAELAAELAEENPASGAQLGKVVASALAALGLTDEAARVAAASPADLKAVMREVAAAARAAAAALA
B17: d8r1_design_ppi_509_dldesign_0_cycle1_af2pred (protein)
chain: KDEHFDKMVEYLKKAQEAYNKAVAAAKAGDADAAKAALAKAQEYYDKAIKEAEKYSPEAGAAMKSTKEKSVAIANAAL
B18: d8r1_design_ppi_167_dldesign_0_cycle1_af2pred (protein)
chain: SKEERYKKAAEWLAETSKKAIALRKANPAVAPLAIKMHGAAAHAAAALVAGDEEKAEEYKKKSEEYLKEAEAAIA
B19: d8r1_design_ppi_1447_dldesign_0_cycle1_af2pred (protein)
chain: SEAEDIASFARMATTAAASAAKKDIASAKTLMDAVAKLPGAAAHVTAAGNAAIAAAATVDPARAAELAAYLAARLAAL
B20: d8r1_design_ppi_482_dldesign_0_cycle0_af2pred (protein)
chain: STTDEMIEKIAKAAQEAMKLAKEGKYEEAYALLKKMAEEAAKVSESLGALAKGVAEAMKNWIDKYKAEKA

Target: PDL1, Q9NZQ7
Sequence (Q9NZQ7 whole entry): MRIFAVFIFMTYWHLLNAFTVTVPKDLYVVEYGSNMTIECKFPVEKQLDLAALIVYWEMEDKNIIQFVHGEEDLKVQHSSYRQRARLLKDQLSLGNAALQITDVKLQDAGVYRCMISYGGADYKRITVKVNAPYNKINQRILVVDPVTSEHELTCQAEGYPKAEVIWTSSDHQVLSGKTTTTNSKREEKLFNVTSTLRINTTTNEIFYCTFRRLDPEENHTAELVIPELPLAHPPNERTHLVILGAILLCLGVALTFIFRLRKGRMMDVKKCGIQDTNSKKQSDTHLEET

Binder	binding in a display sort
B1	not found
B2	not found
B3	binds (active)
B4	binds (active)
B5	not found
B6	not found
B7	not found
B8	not found
B9	not found
B10	binds (active)
B11	not found
B12	not found
B13	binds (active)
B14	binds (active)
B15	not found
B16	not found
B17	not found
B18	not found
B19	not found
B20	not found
